{"source": "PubChem BioAssay (NCATS)", "note": "A number with no mark means an inactive call. Calls follow the shape of the dose curve; as a rule, active = well fitted activation curve with a large enough effect; inconclusive = small, poorly fitted or top-dose-only effect; inactive = flat fitted curve, though single readings scatter."}
{"experiment": "Cellular Toxicity (caspase-3) Mesangial (AID 660);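 also: combined caspase 3 and 7 activity read by Caspase-Glo luminescence; cells exposed to compound for 16 h before the caspase read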", "settings": "mesangial cells, normalized: DMSO 0%, 100 µM tamoxifen 100%; series mostly up to 91.7 µM; caspase-3 activation: at the top concentration", "excerpt": "NIH Chemical Genomics Center [NCGC]\nNIH Molecular Libraries Screening Centers Network [MLSCN]\nNational Institutes of Environmental Health Sciences [NIEHS]\nNational Toxicology Program [NTP]\nWe have developed a 1536-well cell-based assay for quantitative high throughput screening (qHTS) against a number of cell lines to determine in vitro caspase 3/7 of small molecules. This particular assay uses the mesangial cell line which is derived from normal human renal glomeruli.\nNCGC Assay Protocol Summary:\nThe Caspase-Glo 3/7 assay (Promega) is a homogeneous method to measure caspase-3 and caspase-7 activities in cultured cells. The quantitation of caspase 3/7 activity is based on the cleavage of a peptide-aminoluciferin substrate. After caspase cleaves the substrate the free aminoluciferin is liberated and serves as the substrate of luciferase, which generates the light. The luminescent signal is proportional to amount of caspase 3/7 activity present.\nUsing the Caspase-Glo 3/7 assay, the amount of caspase 3/7 activity was measured in the mesangial cell line with complete culture medium following compound treatment for 16 hours. The assay was performed in opaque white 1536-well plates. In the screen, tamoxifen and doxorubicin were used as positive controls. Library compounds were measured for their ability to cause the activation of caspase 3/7 in the cell line, as reflected by an increase in luminescence signal, in a concentration-dependent manner. Data were normalized to the controls for basal activity (DMSO only) and 100% stimulation (100 uM tamoxifen). AC50 values were determined from concentration-response data modeled with the standard Hill equation.\nqHTS protocol for caspase 3/7 assay in mesangial cell line\n[Step] [Parameter] [Value] [Description]\n1. Reagent; 5 uL; 1000 mesangial cells/well\n2. Time; 5 hr; 37 °C incubation\n4. Controls; 23 nL; Tamoxifen 0.23 uM to 100 uM & doxorubicin 7.0 pM to 100 uM\n5. Time; 16 hr; 37 °C incubation\n6. Reagent; 5 uL; Caspase-Glo 3/7 reagent\n7. Time; 20 min; Room Temperature\n8. Detection; Luminescence; Viewlux plate reader\nKeywords: caspase 3/7, apoptosis, mesangial cell line, luminescence, NTPHTS, NTPHTS_NCGC, NIEHS, EPA, DSSTox, MLSMR, MLSCN, NIH Roadmap, qHTS, NCGC", "units": {"caspase-3 activation": "%"}}
{"smiles": "c1ccc2c(c1)-c1cccc3cccc-2c13", "caspase-3 activation": 0.512}
{"smiles": "Cc1ccccc1O", "caspase-3 activation": -0.534}
{"smiles": "CC(C)COC(=O)c1ccccc1C(=O)OCC(C)C", "caspase-3 activation": -0.985}
{"smiles": "Oc1ccccc1Cl", "caspase-3 activation": 1.36}
{"smiles": "CC(C)(c1ccc(OCC2CO2)cc1)c1ccc(OCC2CO2)cc1", "note": "(configuration not stated)", "caspase-3 activation": 1.84}
{"smiles": "COC1=CC(=O)OC(CCc2ccc3c(c2)OCO3)C1", "note": "(configuration not stated)", "caspase-3 activation": -0.394}
{"smiles": "CC(=O)/C=C/c1ccccc1", "caspase-3 activation": -0.888}
{"smiles": "COC(=O)c1ccccc1C(=O)OC", "caspase-3 activation": 0.753}
{"smiles": "O=Cc1ccccc1", "caspase-3 activation": 0.169}
{"smiles": "CCOc1cc(C=O)ccc1O", "caspase-3 activation": 0.0364}
{"smiles": "CCOC(=O)c1ccccc1N", "caspase-3 activation": 1.26}
{"smiles": "Oc1c(Cl)c(Cl)c(Cl)c(Cl)c1Cl", "caspase-3 activation": -0.0755}
